We go through 17 compounds from PubChem BioAssay (Tox21).

Assay [1] is described as follows: qHTS assay for identifying genotoxic compounds that show differential cytotoxicity against isogenic chicken DT40 cell lines with known DNA damage response pathways - wild type cell line (AID 743012). Note: nearly all actives have a fitted effect of over 60% in size. Note: potency is the fitted concentration of half-maximal effect. In short, it runs like this: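 Viability of DNA repair-proficient chicken DT40 cells was assessed by CellTiter-Glo luminescence following 40 h compound exposure at 37 C/5% CO2.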
(In qHTS, concentration-response curves come from the screen itself.)

A short description of assay [2]: qHTS assay for identifying genotoxic compounds that show differential cytotoxicity against isogenic chicken DT40 cell lines with known DNA damage response pathways - Rev3 mutant cell line (AID 743014). Note: nearly all actives have a fitted effect of over 55% in size. Note: potency is the fitted concentration of half-maximal effect.
Assay [3] can be described thus: qHTS assay to identify small molecule antagonists of the androgen receptor (AR) signaling pathway - cell viability counter screen (AID 743033; note: nearly all actives have a fitted effect of over 45% in size; note: potency is the fitted concentration of half-maximal effect).
A short description of assay [4]: qHTS assay to identify small molecule antagonists of the androgen receptor (AR) signaling pathway using the MDA cell line - cell viability counter screen (AID 743041; note: nearly all actives have a fitted effect of over 45% in size; note: potency is the fitted concentration of half-maximal effect). The method, boiled down:
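Cytotoxicity counter screen: MDA-kb2 AR-luc cells, compound + R1881, 16 h, 37C, 0% CO2; CellTiter-Fluor added at 15.5 h, fluorescence read after 30 min.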

A short description of assay [5]: qHTS assay to identify small molecule antagonists of the thyroid receptor (TR) signaling pathway - cell viability counter screen (AID 743064). Note: nearly all actives have a fitted effect of over 50% in size. Note: potency is the fitted concentration of half-maximal effect. In short, it runs like this: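 Compounds were tested on GH3.TRE-Luc cells in the presence of T3 at 1 nM final. Following 23.5 h at 37 °C, cell viability was quantified by CellTiter-Fluor.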
Assay [6] in a line: qHTS assay to identify small molecule antagonists of the thyroid receptor (TR) signaling pathway (AID 743065). Note: nearly all actives have a fitted effect of over 55% in size. Note: potency is the fitted concentration of half-maximal effect. The method, boiled down:
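GH3.TRE-Luc rat pituitary cells (two TREs driving luciferase) were dosed with compound, then stimulated with 1 nM T3 (final) for 23.5 h at 37 C. ONE-Glo luminescence was the read-out, with CellTiter-Fluor fluorescence as the cytotoxicity counter-screen.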

In assay [7] the test system is thyroid hormone receptor (rat, GH3 cells). Kind of assay: qHTS assay to identify small molecule agonists of the thyroid receptor (TR) signaling pathway (AID 743066; calls by dose curve).
Assay [8] addresses Estrogen receptor (Homo sapiens) (UniProt P03372). The experiment in a line: qHTS assay to identify small molecule antagonists of the estrogen receptor alpha (ER-alpha) signaling pathway (AID 743069; active = well fitted curve in the direction sought with a large enough effect in the signal ratio in the repeat runs, not every such curve was filed as active; the % refers to the signal ratio). In short, it runs like this:
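Beta-lactamase FRET fluorescence is read after 2 hr at room temperature with LiveBLAzer B/G substrate. Before that, ER-alpha-bla HEK293 cells sit 4 hr after plating, then receive compound plus 17beta-estradiol and incubate 18 hr at 37C.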

Assay [9] in a line: qHTS assay to identify small molecule antagonists of the estrogen receptor alpha (ER-alpha) signaling pathway - cell viability counter screen (AID 743074; calls by dose curve;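 note: HEK293 cells carrying ER-alpha-UAS-bla reporter stimulated with 17beta-estradiol; nearly all actives have a fitted effect of over 45% in size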; note: potency is the fitted concentration of half-maximal effect).
Assay [10] addresses Estrogen receptor (Homo sapiens) (UniProt P03372). Kind of assay: qHTS assay to identify small molecule agonists of the estrogen receptor alpha (ER-alpha) signaling pathway (AID 743075; calls by dose curve;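 note: HEK293 GripTite cells with ER-alpha and UAS-driven beta-lactamase reporter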).
For assay [11] the target is unchanged. Kind of assay: qHTS assay to identify small molecule agonists of the estrogen receptor alpha (ER-alpha) signaling pathway using the BG1 cell line (AID 743079). Note: nearly all actives have a fitted effect of over 20% in size. Note: potency is the fitted concentration of half-maximal effect. As to conditions: BG1Luc4E2 cells, ERE-luciferase agonist, 22 h; activation: at 70.3 µM (top of the series).
A short description of assay [12]: qHTS assay to identify small molecule antagonists of the estrogen receptor alpha (ER-alpha) signaling pathway using the BG1 cell line - cell viability counter screen (AID 743081).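 Note: compound given together with 17beta-estradiol as the ER stimulus; nearly all actives have a fitted effect of over 45% in size.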 Note: potency is the fitted concentration of half-maximal effect.
Another assay addresses Aromatase (Homo sapiens) (UniProt P11511). The experiment in a line: qHTS assay to identify aromatase inhibitors (AID 743083). Note: nearly all actives have a fitted effect of over 55% in size. Note: potency is the fitted concentration of half-maximal effect.
Assay [13] is described as follows: qHTS assay for identifying genotoxic compounds that show differential cytotoxicity against isogenic chicken DT40 cell lines with known DNA damage response pathways - Rad54/Ku70 mutant cell line (AID 743015). Note: nearly all actives have a fitted effect of over 60% in size. Note: potency is the fitted concentration of half-maximal effect.
The target in assay [14] is Androgen receptor (Homo sapiens) (UniProt P10275). Kind of assay: qHTS assay to identify small molecule agonists of the androgen receptor (AR) signaling pathway (AID 743036; active = well fitted activation curve with a large enough effect in the signal ratio in the repeat runs, with a control signal flat, not every such curve was filed as active; the % refers to the signal ratio). In short, it runs like this: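 Beta-lactamase under UAS control, stably integrated in HEK293 GripTite cells, reports receptor activation. After 16 h compound treatment, cells received FRET substrate for 2 h at room temperature before fluorescence reading.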

For assay [15] the target is unchanged. The experiment in a line: qHTS assay to identify small molecule agonists of the androgen receptor (AR) signaling pathway using the MDA cell line (AID 743040; note: nearly all actives have a fitted effect of over 20% in size). In short, it runs like this: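 Luciferase read-out, ONE-Glo, 30 min RT. Cells: MDA-kb2 AR-luc, MMTV promoter with AR and GR response elements. Compound exposure 16 h, 37C, 0% CO2, after 5 h pre-incubation. qHTS agonist mode.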

For assay [16] the target is unchanged. Kind of assay: qHTS assay to identify small molecule antagonists of the androgen receptor (AR) signaling pathway using the MDA cell line (AID 743042; note: nearly all actives have a fitted effect of over 55% in size; note: potency is the fitted concentration of half-maximal effect). In short, it runs like this: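 MDA-kb2 breast carcinoma cells carrying MMTV-luciferase (AR/GR responsive) were co-treated with compounds and the agonist R1881 for 16 h at 37C. Inhibition read as ONE-Glo luminescence; CellTiter-Fluor fluorescence measured in parallel for cytotoxicity.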

A short description of assay [17]: qHTS assay to identify small molecule antagonists of the estrogen receptor alpha (ER-alpha) signaling pathway using the BG1 cell line (AID 743080; calls by dose curve;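 note: BG1 cells stimulated with 17beta-estradiol alongside compound; nearly all actives have a fitted effect of over 25% in size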; note: potency is the fitted concentration of half-maximal effect). The method, boiled down: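 Luciferase inhibition measured with ONE-Glo after 30 min at RT in BG1Luc4E2 cells given test compounds and 17beta-estradiol for 21.5 h at 37 C; CellTiter-Fluor viability read in the same wells beforehand.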

Assay [18] has as its target Androgen receptor (Homo sapiens) (UniProt P10275). The experiment in a line: qHTS assay to identify small molecule antagonists of the androgen receptor (AR) signaling pathway (AID 743035; active = well fitted inhibition curve with a large enough effect in the signal ratio in the repeat runs, not every such curve was filed as active; the % refers to the signal ratio; note: potency is the fitted concentration of half-maximal effect). The method, boiled down:
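Reporter HEK293 cells were exposed to compounds and R1881 overnight (16 h, 37C); beta-lactamase activity was then quantified by FRET fluorescence.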

“And” between values parts separate entries of the source, which are not always exact repeats. Identical values can stand only once. Records with an inconclusive call do not appear. The source made the active and inactive calls. Unless noted, calls come from the whole dose curve; as a rule, active = well fitted curve in the direction sought with a large enough effect in the repeat runs; inconclusive = weak or mixed curves; inactive = no such curve, though single readings can be large; an effect the other way counts as inactive or inconclusive.
% is set by controls: 0 for no effect and ±100 for the full control effect.

Estrogen receptor (Homo sapiens), sequence (P03372 whole entry, looked up): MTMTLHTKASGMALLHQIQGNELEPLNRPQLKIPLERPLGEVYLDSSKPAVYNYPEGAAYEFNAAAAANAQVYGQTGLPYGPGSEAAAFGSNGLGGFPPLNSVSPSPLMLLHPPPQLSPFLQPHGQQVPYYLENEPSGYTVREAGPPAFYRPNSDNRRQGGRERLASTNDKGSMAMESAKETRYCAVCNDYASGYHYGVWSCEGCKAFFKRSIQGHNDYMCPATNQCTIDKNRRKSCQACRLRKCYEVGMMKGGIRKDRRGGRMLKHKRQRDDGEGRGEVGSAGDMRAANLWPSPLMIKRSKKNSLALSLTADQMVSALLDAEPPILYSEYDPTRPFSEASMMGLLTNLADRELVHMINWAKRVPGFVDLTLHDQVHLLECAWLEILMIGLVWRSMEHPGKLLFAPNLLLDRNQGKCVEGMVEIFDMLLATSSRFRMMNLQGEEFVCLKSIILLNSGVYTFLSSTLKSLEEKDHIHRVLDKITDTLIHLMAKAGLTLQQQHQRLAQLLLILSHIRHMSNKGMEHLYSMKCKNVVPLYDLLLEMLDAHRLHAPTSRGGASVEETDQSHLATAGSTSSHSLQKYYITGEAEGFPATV
Aromatase (Homo sapiens), sequence (P11511 whole entry, looked up): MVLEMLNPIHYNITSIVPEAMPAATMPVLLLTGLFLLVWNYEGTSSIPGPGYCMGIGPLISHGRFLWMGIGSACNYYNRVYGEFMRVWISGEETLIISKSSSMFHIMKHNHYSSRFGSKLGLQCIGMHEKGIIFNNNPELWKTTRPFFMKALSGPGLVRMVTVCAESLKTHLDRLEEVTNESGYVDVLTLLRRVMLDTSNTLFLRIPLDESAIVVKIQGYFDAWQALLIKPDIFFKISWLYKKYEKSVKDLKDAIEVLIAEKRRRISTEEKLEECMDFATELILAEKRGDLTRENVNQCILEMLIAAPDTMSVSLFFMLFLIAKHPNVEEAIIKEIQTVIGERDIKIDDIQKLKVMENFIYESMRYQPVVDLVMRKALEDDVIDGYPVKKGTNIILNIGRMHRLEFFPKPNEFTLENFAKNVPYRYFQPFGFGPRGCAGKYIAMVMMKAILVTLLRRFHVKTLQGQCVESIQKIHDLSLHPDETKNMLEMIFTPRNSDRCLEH
Androgen receptor (Homo sapiens), sequence (P10275 whole entry, looked up): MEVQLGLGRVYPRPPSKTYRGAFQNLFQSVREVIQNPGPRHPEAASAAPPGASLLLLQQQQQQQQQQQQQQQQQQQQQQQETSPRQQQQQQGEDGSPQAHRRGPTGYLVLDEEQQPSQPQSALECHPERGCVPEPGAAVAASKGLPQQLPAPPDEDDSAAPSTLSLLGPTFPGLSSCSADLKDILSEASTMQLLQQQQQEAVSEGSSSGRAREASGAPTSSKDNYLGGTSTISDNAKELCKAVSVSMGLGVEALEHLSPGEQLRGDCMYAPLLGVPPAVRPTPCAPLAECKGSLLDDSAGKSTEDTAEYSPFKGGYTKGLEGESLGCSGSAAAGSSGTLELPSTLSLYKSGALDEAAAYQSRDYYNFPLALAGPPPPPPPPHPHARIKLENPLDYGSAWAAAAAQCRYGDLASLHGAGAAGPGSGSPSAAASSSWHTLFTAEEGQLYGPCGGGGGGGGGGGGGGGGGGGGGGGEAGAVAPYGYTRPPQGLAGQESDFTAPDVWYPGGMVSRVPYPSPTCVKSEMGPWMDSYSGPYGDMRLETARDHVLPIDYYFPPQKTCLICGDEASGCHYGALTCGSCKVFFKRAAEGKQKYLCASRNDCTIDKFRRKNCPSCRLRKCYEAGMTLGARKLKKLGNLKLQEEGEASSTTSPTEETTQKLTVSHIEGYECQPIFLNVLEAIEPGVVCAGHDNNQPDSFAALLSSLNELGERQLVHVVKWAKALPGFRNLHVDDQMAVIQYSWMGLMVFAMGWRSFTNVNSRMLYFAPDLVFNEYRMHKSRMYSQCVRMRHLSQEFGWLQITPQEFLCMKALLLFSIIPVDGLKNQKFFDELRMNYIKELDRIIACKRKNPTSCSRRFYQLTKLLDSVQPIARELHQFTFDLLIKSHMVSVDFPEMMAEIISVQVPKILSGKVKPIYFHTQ

Turning to `CCC1COC(Cn2cncn2)(c2ccc(Cl)cc2Cl)O1` (centres undefined), the Potency in [1] was 15.4 µM (active); in assay [2] it was 9.69 µM (active); in the assay with Aromatase (Homo sapiens), 24.3 µM (active). Moreover, the Potency entry in assay [3], in [4], in assay [5], in [6], in assay [7] and in assay [8] was “inactive” throughout. The Potency entry in assay [9], in assay [10], in [11] and in assay [12] was “inactive” each time.

`O=S1(=O)OCC2C(CO1)C1(Cl)C(Cl)=C(Cl)C2(Cl)C1(Cl)Cl` (centres undefined): the Potency is 24.3 µM (active) in assay [1]; 10.9 µM (active) in [2]; 27.3 µM (active) in [13]; 54.5 µM (active) in [5]; 48.6 µM (active) in assay [6]; 54.5 µM (active) with Aromatase (Homo sapiens). Moreover, the Potency result in assay [8], in [10], in assay [11] and in assay [12] was “inactive” in each case.

Turning to `O=C(NC(=O)c1c(F)cccc1F)Nc1ccc(Oc2ccc(C(F)(F)F)cc2Cl)cc1F`, the Potency was 4.33 µM (active) in assay [1], 21.7 µM (active) in [2], 3.86 µM (active) in assay [13] and 43.3 µM (active) in assay [5]. The Potency entry in [7], in [9] and in [12] was “inactive” each time.

As to `CCCCCCCc1ccc(O)cc1`, the Potency in assay [1] is 21.7 µM (active); in assay [2], 19.3 µM (active); in assay [11] it was 24.3 µM (active). Further, the Potency entry in assay [3], in assay [4], in assay [16], in assay [7], in assay [8] and in [9] was “inactive” throughout. The Potency entry in [10] and in [12] was “inactive” each time. The compound was classed as inactive in [14] and in assay [15].

On to `COP(=S)(OC)Oc1nc(Cl)c(Cl)cc1Cl`, for which the Potency in assay [2] was 61.1 µM (active). Also, the Potency entry in [3], in assay [4], in [7], in [9], in assay [10] and in assay [11] was “inactive” throughout. Besides, the Potency entry (in assay [17]; in assay [12]; with Aromatase (Homo sapiens)) was “inactive” each time.

Consider `CO/N=C(/C1=NOCCO1)c1ccccc1Oc1ncnc(Oc2ccccc2Cl)c1F`, for which the Potency is 0.0306 µM (active) in assay [1]; 0.0544 µM (active) in [2]; 6.91 µM (active) in assay [3]; 30.6 µM (active) in assay [4]; 0.863 µM (active) in assay [6]; 8.63 µM (active) in assay [17]. Besides, the Potency in the assay with Aromatase (Homo sapiens) was 54.4 µM (active).

With `[O]=[Cr](=[O])([OH])[O][Cr](=[O])(=[O])[OH]`, the Potency is 21.1 µM (active) [middle of 4 runs] in assay [1]; 7.83 µM (active) and 21.8 µM (active) in assay [3]; 13.3 µM (active) and 2.46 µM (active) and 2.43 µM (active) with Aromatase (Homo sapiens). Further, the outcome in assay [15] was inactive. The Potency result in assay [4], in assay [16], in assay [7], in [9], in assay [10] and in assay [11] was “inactive” in each case. Further, the Potency entry in assay [17] and in assay [12] was “inactive” in each case.

Turning to `Fc1ccc(C(OCCN2CCN(CCCc3ccccc3)CC2)c2ccc(F)cc2)cc1`, the Potency in [1] is 2.11 µM (active); in assay [2], 2.11 µM (active); in assay [3] it was 21.3 µM (active); in [18], 15.1 µM (active); in [4], 21.1 µM (active); in assay [16], 16.8 µM (active). Besides, the Potency in assay [6] is 7.5 µM (active); in [9], 15.1 µM (active); in [12], 21.1 µM (active); with Aromatase (Homo sapiens) it was 18.8 µM (active). Further, the compound was called inactive in [14] and in assay [15]. In addition, the Potency result in [10] was “inactive”.

In the case of `O=C(N[C@@H]1N=C(c2ccccc2F)c2cccc3c2N(CC3)C1=O)c1cc2ccccc2[nH]1`, the Potency entry in [2], in assay [3], in assay [4] and in [7] was “inactive” each time. The Potency in assay [13] was 21.1 µM (active); in assay [6], 6.68 µM (active).

With `CN1CCc2cc(Cl)c(O)cc2[C@H]2c3ccccc3CC[C@@H]21`, the Potency entry (in assay [3]; in [4]; in [9]; in assay [10]; in [11]; in the assay with Aromatase (Homo sapiens)) was “inactive” in each case. Also, the Potency in assay [6] is 13.3 µM (active).

On to `S=C=NCCc1ccccc1`, for which the Potency result in assay [1], in [13], in assay [3], in assay [18], in [4] and in assay [16] was “inactive” each time. In addition, the Potency entry (in [7]; in assay [8]; in [9]; in [10]; in [12]; with Aromatase (Homo sapiens)) was “inactive” in each case. Moreover, the compound was classed as inactive in assay [15]. In addition, in assay [11], the Potency is 54.6 µM (active).

Regarding `CCCCn1cc[n+](C)c1.[Cl][Fe-]([Cl])([Cl])[Cl]`, the Potency entry in [1], in [2], in assay [3], in assay [4], in [5] and in assay [6] was “inactive” in each case. Further, the Potency result (in assay [7]; in [9]; in assay [12]; with Aromatase (Homo sapiens)) was “inactive” each time.

For `Cc1c([N+](=O)[O-])c(C)c([N+](=O)[O-])c(C(C)(C)C)c1[N+](=O)[O-]`, the Potency in assay [1] and in assay [2] was 68.6 µM (active) each time. The Potency entry in assay [3], in assay [4], in assay [7], in [9], in [10] and in assay [11] was “inactive” each time. Moreover, the Potency result in assay [17] and in [12] was “inactive” in each case.

For `COc1ccc2c(c1OC)C(=O)O[C@@H]2[C@H]1c2cc3c(cc2CCN1C)OCO3`, the Potency entry in assay [1], in [3], in assay [18], in [4], in assay [16] and in [7] was “inactive” throughout. Further, the Potency entry (in assay [9]; with Aromatase (Homo sapiens)) was “inactive” throughout. For the same compound, the result in assay [14] and in assay [15] was inactive.

As to `Nc1c(Cl)c(Cl)c(Cl)c(Cl)c1Cl`, the Potency result in assay [13], in [3], in assay [16], in [6], in assay [7] and in assay [9] was “inactive” in each case. The Potency result (in assay [12]; with Aromatase (Homo sapiens)) was “inactive” each time. In addition, the outcome in assay [15] was inactive.

Take `CCN1CCC2(CC1)COc1cc3c(cc12)N(C(=O)c1ccc(-c2ccc(-c4nnc(C)o4)cc2C)cc1)CC3`: the Potency in assay [1] is 1.26 µM (active); in assay [2], 1.42 µM (active); in assay [3], 6.38 µM (active); in assay [16] it was 63.3 µM (active); in assay [5] it was 14.2 µM (active); in assay [6], 2.52 µM (active). Also, the figures for the Potency (in [9]; with Aromatase (Homo sapiens)) were 50.7 µM (active) and 28.3 µM (active), respectively. In addition, the compound was called inactive in [15]. In addition, the Potency result in [10] is “inactive”.

With `N#CSCc1ccccc1`, the Potency entry in assay [1], in [2], in assay [3], in [4], in assay [5] and in assay [6] was “inactive” in each case. The Potency result in [7], in assay [8], in assay [9], in assay [11], in [17] and in assay [12] was “inactive” each time. For the same compound, the Potency result with Aromatase (Homo sapiens) is “inactive”.
